The values that follow come from PubChem BioAssay AID463190 (Sanford-Burnham Center for Chemical Genomics, 2010).

Out of some 330,000 compounds screened, about 7,300 (2.2%) were called active.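 Rule for the calls: active = inhibition of at least 40%; inactive = the rest.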 For the sample, actives were picked, then their nearest neighbours and some compounds at random.

A short description of the experiment: growth inhibition of tim10-1 ts yeast – luminescence, uHTS, primary screen (AID 463190).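 Note: mutant grown at 25 °C; 0% = DMSO wells with yeast and 100% = wells holding no yeast.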 Particulars: S. cerevisiae tim10-1 ts strain growth, BacTiter-Glo, 24 h; at 20 µM; active compounds read high.
For `CCn1c(SCC(=O)Nc2cc(C)c(Cl)cc2OC)nnc1-c1ccco1`, the inhibition – broadly, the change of the read-out against control, counted positive when it falls – is 14% (inactive). The figure for `CC(=O)Oc1cccc(C(=O)Nc2ccccc2NC(=O)c2cccc(OC(C)=O)c2)c1` is -9.31% (inactive); for `COc1ccc(/C(N)=N/OC(=O)CCCc2ccccc2)cc1` it is 45.1% (active).

With `COC(=O)c1cc2c(N)c(C(=O)c3ccc(Cl)cc3)sc2nc1C(OC)OC`, the inhibition was 10.6% (inactive). The figure for `Cc1cccc(CN2CCC(CNC(=O)Nc3ccc(F)c(Cl)c3)CC2)c1` is 41.3% (active); for `O=C(NCCN1C(=O)S/C(=C\c2cccnc2)C1=O)c1ccc(S(=O)(=O)N2CCCC2)cc1` it is 18.6% (inactive); for `N/C(=N\OC(=O)N1c2ccccc2Sc2ccccc21)c1ccc(Br)cc1` it is 8.49% (inactive). The figure for `CCOC(=O)Cc1csc(SCc2cc(=O)oc3cc(O)ccc23)n1` is 12.7% (inactive). The figure for `CC1=C(/C=C/C(C)=C/C=C/C(C)=C/C=C/C=C(C)/C=C/C=C(C)/C=C/C2=C(C)CCCC2(C)C)C(C)(C)CCC1` is 10.6% (inactive).

For the molecule `COc1ccccc1/C=C/C1=NC(=C\N(C)C)/C(=O)O1`, the inhibition is 21% (inactive).

Regarding `COc1cccc(NC(=S)N(CCc2c(C)[nH]c3ccccc23)Cc2ccco2)c1`, the inhibition was 32.4% (inactive). Take `Cc1[nH]n(-c2ccccc2)c(=O)c1CCOC(=O)c1ccc(C(F)(F)F)cc1`: the inhibition is 16.7% (inactive).

Take `CCOC(=O)c1c(C)oc2cc(Sc3ccccc3)c(O)c(O)c12`: the inhibition was 34.3% (inactive). The figure for `O=C(NOCc1ccccc1)c1cccc([N+](=O)[O-])c1` is 21.3% (inactive).

In the case of `CCOC(=O)/C=C/CN(C(=O)OC(C)(C)C)S(=O)(=O)N1CC=CC1`, the inhibition was 17.9% (inactive). As for `Cn1c(Cc2cccs2)nnc1SCC(=O)Nc1ccccc1`, the figure is 10.8% (inactive); as for `Cc1ccc(C(=O)CCC(=O)N(C)CC(=O)Nc2c(Cl)cccc2Cl)cc1`, 97.9% (active); as for `CCc1ccc(NC(=O)NC(C)c2ccc3c(c2)OCO3)cc1` (stereo not drawn), 2.45% (inactive). The figure for `COCCNC(=S)N(CCc1c(C)[nH]c2ccc(C)cc12)Cc1cccnc1` is 11.6% (inactive); for `COc1ccc(NS(=O)(=O)c2ccc(Oc3c(C#N)cccc3C#N)cc2)cc1` it is -28.8% (inactive).

In the case of `C=CCNc1nc(N)c(C(=C(C#N)C#N)c2ccccc2)s1`, the inhibition was 32% (inactive). The figure for `FC(F)(F)Oc1ccc(NC(=S)NCc2ccccc2)cc1` is 41.8% (active); for `CCOC(=O)c1ccc(NC(=O)CS(=O)(=O)c2cn(CC)c3ccccc23)cc1` it is 14.8% (inactive); for `Cc1ccc(C(=O)N/C(=C/c2cccs2)C(=O)N2CCCCC2)cc1` it is 19.1% (inactive). As for `COC(=O)N/N=C/c1ccc(/C=N/NC(=O)OC)cc1`, the figure is 7.21% (inactive); as for `Fc1ccc(/C=N/Nc2nc(-c3cccnc3)nc3ccccc23)cc1`, 43.3% (active). As to `C=CCn1c(SCC(=O)Nc2ccc(NC(C)=O)cc2)nc2sc(C)c(C)c2c1=O`, the inhibition is 15.8% (inactive). The figure for `COc1ccc(NC(C)=O)cc1NC(=O)CN1CCN(C2c3ccccc3-c3ccccc32)CC1` is 41.6% (active).
